Compound activity: PubChem, several laboratories
EP2 mod – EP2 receptor (human) modulation. P43116. EP2-expressing cells, cAMP HTRF FRET, PGE2 co-stimulation. induction, % at 25 µM. actives 0.83% (n = 260,000). AID 940;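 active means compounds whose cAMP rise, as percent of the full-agonist control response, exceeds 60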;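 further: rat C6 glioma line stably carrying human EP2 under a CMV promoter; the protocol text gives 20 µM as final concentration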
Target sequence (P43116 whole entry, looked up): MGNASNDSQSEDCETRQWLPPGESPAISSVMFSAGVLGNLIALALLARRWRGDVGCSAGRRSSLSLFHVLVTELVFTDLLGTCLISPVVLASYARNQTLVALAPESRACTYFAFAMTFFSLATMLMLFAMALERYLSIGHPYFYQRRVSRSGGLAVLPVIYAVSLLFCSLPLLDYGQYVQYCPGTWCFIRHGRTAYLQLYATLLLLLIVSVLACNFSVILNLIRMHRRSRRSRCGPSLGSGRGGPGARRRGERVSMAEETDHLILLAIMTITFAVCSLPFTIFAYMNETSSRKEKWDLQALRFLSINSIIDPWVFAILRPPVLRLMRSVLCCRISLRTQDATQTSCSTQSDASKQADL
PGE2 EP2 inh – inhibitors of human EP2 prostaglandin E2 receptor; P43116; C6 glioma cells expressing human EP2, cAMP TR-FRET; cells stimulated with saturating PGE2; inhibition, % at 25 µM; actives 0.52% (n = 260,000); AID 1422;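 active means percent inhibition above 40 after rounding to a whole number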;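 further: rat C6 glioma host cells with rolipram phosphodiesterase inhibitor present; the protocol text gives 20 µM as final concentration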
Cl transport mod – modulates chloride dependent transport by human KCC2. Q9H2X9. KCC2 cells, thallium flux FluoZin-2 fluorescence. B-score of Tl+ flux slope (higher = more flux/activation; lower = inhibition) at 10 µM. actives 2.2% (n = 190,000). AID 1456;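 active means thallium flux slope and its plate-corrected score both differing from the plate sample mean at a set confidence after two filtering rounds, in either direction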;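 further: slope of fluorescence scaled to starting intensity during 10 to 20 s after thallium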
S1P3 antagonist – S1P3 (human) receptor antagonism; Q99500; CHO S1P3 NFAT-BLA reporter, FRET fluorescence, antagonist mode; inhibition, % at 4.98 µM; actives 0.27% (n = 170,000);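 active means inhibition above the plate cutoff, the mean inhibition of test wells on that plate plus 3 SD, cut at about 28% in these data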;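 further: cells challenged with S1P at its EC80 of 0.8 µM; blue over green emission ratio from cleaved BLA substrate after 4 h stimulation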
Target sequence (Q99500 whole entry, looked up): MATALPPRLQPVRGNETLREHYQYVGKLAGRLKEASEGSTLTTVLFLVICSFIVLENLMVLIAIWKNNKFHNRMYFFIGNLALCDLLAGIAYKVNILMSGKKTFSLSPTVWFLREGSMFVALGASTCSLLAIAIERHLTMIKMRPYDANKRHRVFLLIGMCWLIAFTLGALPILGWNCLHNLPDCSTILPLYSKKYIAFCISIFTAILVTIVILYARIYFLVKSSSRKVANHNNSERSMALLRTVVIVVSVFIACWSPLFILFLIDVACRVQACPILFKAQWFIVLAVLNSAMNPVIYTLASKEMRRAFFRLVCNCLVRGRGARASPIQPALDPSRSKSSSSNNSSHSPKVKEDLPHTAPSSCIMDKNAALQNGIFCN
KCC2 sec1 – confirmation of human KCC2 transport modulators; shares compounds with Cl transport mod; HEK293-KCC2, thallium flux, FluoZin2 fluorescence; active compounds read high; normalised thallium flux (F/F0 slope) at 10 µM; actives 15% (n = 3,700); AID 1713;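 active means thallium flux slope above the same plate's solvent-only control mean plus 3 SD; inconclusive means the two replicate wells disagree; inactive means no significant difference from solvent-only control wells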
KCC2 bumet counter – bumetanide-insensitive thallium flux in KCC2 cells with ouabain, counter-screen; AID 1714; normalized thallium flux at 10 µM; HEK293-KCC2 + bumetanide/ouabain, thallium flux FluoZin2; active compounds read high; actives 49% (n = 3,700); shares compounds with Cl transport mod;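 active means thallium entry rate above the same plate's blocked-transporter control wells by more than 3 SD; inconclusive means the two repeat wells disagree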;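 further: raw slope of fluorescence over initial fluorescence between 10 and 20 s after thallium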
KCC2 sec2 – KCC2 (human) modulation, second secondary assay | HEK293-KCC2, thallium flux FluoZin2 fluorescence; actives lie on both sides; F/F0 rise rate, 10–20 s post-thallium | shares compounds with Cl transport mod | normalized thallium flux at 10 µM | actives 23% (n = 3,700) | AID 1715;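 active means thallium flux slope more than 3 SD above or below the plate's solvent-only control mean, mostly below; inconclusive means the two repeat wells disagreed; inactive means no significant shift from solvent-only controls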
HEK counter1 – acts in parental HEK cells, KCC2 counter-screen; shares compounds with Cl transport mod; HEK293 parental cells, thallium flux FluoZin2, ouabain; baseline-ratio fluorescence slope, 10–20 s after thallium; thallium flux rate (normalised fluorescence) at 10 µM; actives 46% (n = 3,700);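 active means thallium flux rate significantly above the same plate's solvent-only control wells, beyond their mean plus 3 SD; inconclusive means the two replicate wells gave conflicting results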
KCC2 ouabain – KCC2 (human) modulation, ouabain retest | shares compounds with Cl transport mod | HEK293-KCC2, thallium flux FluoZin2 fluorescence; bidirectional: low = inhibitor, high = activator | raw Tl+ flux slope (below DMSO = inhibition, above = activation) at 10 µM | actives 48% (n = 3,700) | AID 1717;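 active means thallium flux slope beyond 3 SD from same-plate DMSO control mean in most replicates, usually higher, sometimes lower; inconclusive means repeat tests gave conflicting results; inactive means no significant difference from controls in most replicates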;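 further: slope of initial-normalized fluorescence between seconds 10 and 20 after thallium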
HEK293 Tl flux2 – counter-screen for KCC2 modulators: effect in parental HEK293 cells. shares compounds with Cl transport mod. actives 33% (n = 3,700). thallium flux slope at 10 µM. thallium flux FluoZin-2 fluorescence slope;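 active means thallium flux slope above the same plate's solvent-control mean plus 3 SD in both duplicate wells; inconclusive means duplicate wells that disagreed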;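 further: run without ouabain in cells lacking the KCC2 cotransporter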
Large screens that a line does not name were inactive (follow-up assays come after a bar, where shown). An excerpt weighted towards active compounds, which were near 3.1% of everything screened.

CCc1c(O)nc(SCC(=O)Nc2ccc(C)cc2)n(C2CCCCC2)c1=O	none (no result: Cl transport mod) | KCC2 sec1 inactive | KCC2 bumet counter inactive | KCC2 sec2 inactive | HEK counter1 inactive | KCC2 ouabain 0.0161 | HEK293 Tl flux2 inactive
CN1CCN(CC(=O)N2c3ccccc3C(C)(c3ccccc3)CC2(C)C)CC1 (configuration not stated)	none
c1ccc(-c2cn3nc4c(nc3n2)CCCC4)cc1	Cl transport mod -4.51 (no result: S1P3 antagonist) | KCC2 sec1 inactive | KCC2 bumet counter inactive | KCC2 sec2 0.0257 | HEK counter1 inconclusive | KCC2 ouabain 0.0163 | HEK293 Tl flux2 0.00813
CC1Cc2ccccc2N1C(=O)CSc1nnc(NC(=O)CCCl)s1 (configuration not stated)	none (no result: Cl transport mod, S1P3 antagonist)
Cc1nn(-c2ccc(Cl)cc2)c2[nH]c(=O)c(CNCCCc3ccco3)cc12	none (no result: Cl transport mod, S1P3 antagonist)
NC(=S)N=Nc1c(O)n(Cc2ccc(Br)cc2)c2ccccc12	none
CCn1c(=O)c(C(=O)Nc2ncc(C)s2)c(O)c2ccccc21	none (no result: Cl transport mod, S1P3 antagonist)
Cc1ccc2cc(CN(Cc3ccc4c(c3)OCO4)S(=O)(=O)c3ccccc3)c(=O)[nH]c2c1C	none (no result: Cl transport mod, S1P3 antagonist)
COc1cc(-c2c(C#N)c(=O)[nH]c3c2c(C)nn3-c2ccccc2)ccc1O	Cl transport mod -5 | KCC2 sec1 inactive | KCC2 bumet counter inactive | KCC2 sec2 inactive | HEK counter1 inactive | KCC2 ouabain inconclusive | HEK293 Tl flux2 inactive
CCc1ccc(NC(=S)NC(=O)c2c(-c3ccccc3Cl)noc2C)cc1	Cl transport mod 16 | KCC2 sec1 inactive | KCC2 bumet counter 0.027 | KCC2 sec2 0.04 | HEK counter1 0.028 | KCC2 ouabain 0.032 | HEK293 Tl flux2 0.017
Cc1ncc(-c2ccncc2)c(C2CCCN(C(=O)c3cccc4ncccc34)C2)n1 (configuration not stated)	none (no result: PGE2 EP2 inh, Cl transport mod, S1P3 antagonist)
Fc1ccccc1/C=N/n1cc(-c2ccccc2)[nH]c1=S	Cl transport mod 75 | KCC2 sec1 0.026 | KCC2 bumet counter 0.12 | KCC2 sec2 inactive | HEK counter1 0.053 | KCC2 ouabain 0.067 | HEK293 Tl flux2 0.017
O=C(NCCN1CCC(Cc2ccccc2)CC1)C1CCCN(S(=O)(=O)c2cnc[nH]2)C1 (configuration not stated)	Cl transport mod -4 (no result: PGE2 EP2 inh) | KCC2 sec1 inactive | KCC2 bumet counter inactive | KCC2 sec2 inactive | HEK counter1 inactive | KCC2 ouabain inactive | HEK293 Tl flux2 inactive
CC1Cc2ccccc2N1C(=O)CN(C)S(=O)(=O)c1cccc2cccnc12 (configuration not stated)	none (no result: Cl transport mod, S1P3 antagonist) | KCC2 sec1 inactive | KCC2 bumet counter inactive | KCC2 sec2 0.023 | HEK counter1 inactive | KCC2 ouabain inconclusive | HEK293 Tl flux2 inactive
COc1ccc(-c2nn(-c3ccccc3)cc2/C=C(\CC(=O)O)c2nc3ccccc3s2)cc1OC	Cl transport mod -3.8 | KCC2 sec1 inactive | KCC2 bumet counter inactive | KCC2 sec2 inactive | HEK counter1 inconclusive | KCC2 ouabain 0.014 | HEK293 Tl flux2 inactive
CCn1c(COc2ccc(Cl)cc2)nnc1SCC(=O)OC	none (no result: Cl transport mod, S1P3 antagonist)
CN(C)CCCN1c2ccccc2Sc2ccc3ccccc3c21	none (no result: Cl transport mod, S1P3 antagonist)
CC1(C)CC(=O)C(C(=O)CCCCC(=O)C2C(=O)CC(C)(C)CC2=O)C(=O)C1	Cl transport mod 4.4 (no result: PGE2 EP2 inh) | KCC2 sec1 inactive | KCC2 bumet counter inactive | KCC2 sec2 inactive | HEK counter1 inactive | KCC2 ouabain inactive | HEK293 Tl flux2 inactive
O=C(O)c1cccc(NC(=S)NC(=O)c2ccc(-c3ccccc3)cc2)c1	Cl transport mod -6.1 | KCC2 sec1 inconclusive | KCC2 bumet counter inactive | KCC2 sec2 0.022 | HEK counter1 0.0057 | KCC2 ouabain 0.013 | HEK293 Tl flux2 inconclusive
CCOc1ccccc1C1C(C#N)=C(N)Oc2n[nH]c(CC)c21 (configuration not stated)	Cl transport mod -4.9 | KCC2 sec1 inactive | KCC2 bumet counter inactive | KCC2 sec2 inactive | HEK counter1 inactive | KCC2 ouabain inactive | HEK293 Tl flux2 inactive
CCCOc1ccc(NC2=CC(=O)CC(C)(C)C2)cc1	none (no result: Cl transport mod, S1P3 antagonist) | KCC2 sec1 inactive | KCC2 bumet counter inactive | KCC2 sec2 inactive | HEK counter1 inactive | KCC2 ouabain inactive | HEK293 Tl flux2 inactive
Cc1nnc(NC(=O)CSc2nnc(COc3ccccc3)n2C)s1	none (no result: Cl transport mod, S1P3 antagonist)
O=C(NC(=S)N1CCN(C2CCCCC2)CC1)c1ccccc1	Cl transport mod 35 | KCC2 sec1 0.033 | KCC2 bumet counter 0.053 | KCC2 sec2 0.047 | HEK counter1 0.03 | KCC2 ouabain 0.038 | HEK293 Tl flux2 0.035
Cc1ccc(-c2oc3ccccc3c(=O)c2O)cc1	Cl transport mod 106 | KCC2 sec1 0.00992 | KCC2 bumet counter 0.101 | KCC2 sec2 0.0811 | HEK counter1 0.0949 | KCC2 ouabain 0.0974 | HEK293 Tl flux2 0.0798
CCn1nnc(NC(=S)NC(=O)c2ccc(-c3cccc(Cl)c3)o2)n1	Cl transport mod 66.9 | KCC2 sec1 inconclusive | KCC2 bumet counter 0.0848 | KCC2 sec2 0.0645 | HEK counter1 0.0567 | KCC2 ouabain 0.0658 | HEK293 Tl flux2 0.0536
Cc1ccc(C)c(NC(=O)CSc2nnc(-c3ccco3)o2)c1	none (no result: S1P3 antagonist)
Cc1ccc(-n2nnnc2SCC(=O)Nc2ccc(N(C)C)cc2)cc1C	none (no result: Cl transport mod, S1P3 antagonist)
CCN(c1cccc(C)c1)S(=O)(=O)c1cccc2nsnc12	Cl transport mod 3.95 (no result: PGE2 EP2 inh, S1P3 antagonist) | KCC2 sec1 inactive | KCC2 bumet counter inconclusive | KCC2 sec2 0.0275 | HEK counter1 0.00592 | KCC2 ouabain 0.0154 | HEK293 Tl flux2 0.00903
CCOc1ccc(CCNC(=O)C2CCC(=O)N2CCc2ccccc2)cc1OCC (configuration not stated)	none (no result: Cl transport mod, S1P3 antagonist) | KCC2 sec1 inactive | KCC2 bumet counter inactive | KCC2 sec2 inactive | HEK counter1 inactive | KCC2 ouabain inactive | HEK293 Tl flux2 inactive
O=C(NC(=S)Nc1ccccc1)c1cncc(C#Cc2ccccc2)c1	Cl transport mod 24 | KCC2 sec1 inconclusive | KCC2 bumet counter 0.023 | KCC2 sec2 inactive | HEK counter1 0.01 | KCC2 ouabain 0.039 | HEK293 Tl flux2 inconclusive
CCCc1cc(=O)[nH]c(Nc2ccc(N3CCCCC3)cc2)n1	none (no result: Cl transport mod)
COc1cccc(C(=O)Nc2nnc(-c3cccs3)o2)c1	Cl transport mod 5.31 | KCC2 sec1 inactive | KCC2 bumet counter 0.0228 | KCC2 sec2 inactive | HEK counter1 0.018 | KCC2 ouabain 0.029 | HEK293 Tl flux2 0.0164
